Source: PubChem BioAssay (Tox21)
Records with an inconclusive call do not appear. Active and inactive are the calls of the source. Unless noted, calls follow the shape of the dose curve; as a rule, active = well fitted curve in the direction sought with a large enough effect in the repeat runs; inconclusive = weak or mixed curves; inactive = no such curve, though single readings can be large; an effect the other way counts as inactive or inconclusive.

Legend:
[1] = Caspase-3/7 induction in HepG2 cells by small molecules, qHTS assay (AID 1346978); also: nearly all actives have a fitted effect of over 15% in size; also: potency is read from the fitted curve at half-maximal effect
In short: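 Wild-type HepG2 cells, 2,000/well, settled 5 hr at 37 C and 5% CO2, then compound-treated for 17 hr; caspase-3/7 activity read by luminescent Caspase-Glo 3/7 after 30 min at room temperature.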

[2] = Caspase-3/7 induction in CHO-K1 cells by small molecules, qHTS assay (AID 1346980); also: nearly all actives have a fitted effect of over 15% in size
In short: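 Wild-type CHO-K1 cells exposed to compounds for 17hr at 37 C, 5% CO2. Caspase-3/7 activity then measured by Caspase-Glo 3/7 luminescence after 30min at room temperature.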

[3] = Caspase-3/7 induction in HepG2 cells by small molecules, qHTS cell viability counter screen (AID 1346981); also: series mostly up to about 92 µM; nearly all actives have a fitted effect of over 30% in size
In short: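 Wild-type HepG2 cells (2,000/well) were allowed to settle for 5 hr at 37 C, 5% CO2, then dosed with compounds in DMSO by pin transfer. After 16 hr at 37 C, CellTiter-Fluor was added and fluorescence read 1 hr later.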

[4] = molecular target: Nuclear receptor subfamily 1 group I member 2 (Homo sapiens) (UniProt O75469); assay: Human pregnane X receptor (PXR) small molecule agonists, qHTS assay (AID 1346982); also: nearly all actives have a fitted effect of over 35% in size; also: potency is read from the fitted curve at half-maximal effect
In short: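 PXR-Luc HepG2 cells (CYP3A4 promoter-driven luciferase) were seeded in medium with 5% charcoal-stripped FBS, left 5 hr at 37 C, then exposed to compounds in DMSO for 24 hr. Luminescence was read after ONE-Glo addition.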

[5] = molecular target: Acetylcholinesterase (Homo sapiens) (UniProt P22303); assay: Acetylcholinesterase (AChE) small molecule antagonists: enzyme-based qHTS assay (AID 1347397; calls by dose curve; also: nearly all actives have a fitted effect of over 55% in size); conditions: Potency: AChE enzyme activity inhibition
In short: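 Recombinant human AChE (50 mU/mL) preincubated with compound 30 min at room temperature; acetylthiocholine plus DTNB then added, and thiocholine formation read colorimetrically after 10 min at room temperature. DMSO served as vehicle control.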

[6] = molecular target: Acetylcholinesterase (Homo sapiens) (UniProt P22303); assay: Acetylcholinesterase (AChE) small molecule antagonists: fluorescence cell-based qHTS assay (AID 1347398; calls by dose curve; also: nearly all actives have a fitted effect of over 50% in size); conditions: Potency: AChE activity
In short: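 SH-SY5Y cells (2000/well), attached overnight, incubated with compound 30 min at 37 C. Acetylthiocholine plus Thiolite Green then added for 40 min at room temperature. Thiocholine fluorescence (Ex/Em 490/520 nm) reports cellular AChE activity.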

[7] = molecular target: Acetylcholinesterase (Homo sapiens) (UniProt P22303); assay: Acetylcholinesterase (AChE) small molecule antagonists: enzyme-based qHTS assay with human liver microsomes (AID 1347399; calls by dose curve; also: nearly all actives have a fitted effect of over 60% in size); conditions: Potency: qHTS inhibition
In short: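 Recombinant human AChE (50 mU/mL in the enzyme mix) and human liver microsomes (0.25 mg/mL final) were preincubated with compound and NADPH (0.25 mg/mL final) for 30 min at 37 C. Acetylthiocholine/DTNB was then added; thiocholine was read colorimetrically after 10 min at room temperature.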

[8] = molecular target: Cytochrome P450 2C9 (Homo sapiens) (UniProt P11712); assay: Cytochrome P450 Family 2 Subfamily C Member 9 (CYP2C9) small molecule antagonists: luciferase reporter qHTS assay (AID 1671198); also: nearly all actives have a fitted effect of over 50% in size; also: potency is read from the fitted curve at half-maximal effect
In short: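 P450-Glo proluciferin substrate with CYP2C9 enzyme; 10 min RT preincubation, then NADPH regeneration 1 h at 37C; luciferin detection reagent 20 min RT, luminescence in relative luminescence units.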

[9] = molecular target: Cytochrome P450 1A2 (Homo sapiens) (UniProt P05177); assay: Cytochrome P450 Family 1 Subfamily A Member 2 (CYP1A2) small molecule antagonists: luciferase reporter qHTS assay (AID 1671199); also: nearly all actives have a fitted effect of over 50% in size; also: potency is read from the fitted curve at half-maximal effect
In short: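 Human CYP1A2 activity measured with a P450-Glo proluciferin substrate; compounds in DMSO preincubated 10 min at room temperature with enzyme-substrate mix, then NADPH regeneration system added for 1 h. Luciferin detection reagent, 20 min, luminescence read.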

[10] = molecular target: Voltage-gated inwardly rectifying potassium channel KCNH2 (Homo sapiens) (UniProt Q12809); assay: Human Ether-a-go-go-Related Gene (hERG) channel small molecule antagonists: fluorescence cell-based qHTS assay (AID 1671200); also: nearly all actives have a fitted effect of over 50% in size; also: potency is read from the fitted curve at half-maximal effect
In short: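 Thallium flux as potassium surrogate: FluxOR II dye loaded 1 h at room temperature into hERG-expressing U2OS cells, then stimulus buffer added after 10 min. Kinetic 480 nm excitation/540 nm emission read, 2 min.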

[11] = molecular target: Cytochrome P450 3A4 (Homo sapiens) (UniProt P08684); assay: Cytochrome P450 Family 3 Subfamily A Member 4 (CYP3A4) small molecule antagonists: luciferase reporter qHTS assay (AID 1671201); also: nearly all actives have a fitted effect of over 50% in size; also: potency is read from the fitted curve at half-maximal effect
In short: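 Recombinant human CYP3A4 converts a proluciferin substrate to luciferin over 1 h at room temperature after NADPH regeneration solution is added (compound preincubated 10 min); detection reagent stops reaction, luminescence read 20 min later as relative units.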

[12] = molecular target: Nuclear receptor subfamily 1 group I member 2 (Homo sapiens) (UniProt O75469); assay: CYP3A4 induction through human pregnane X receptor (PXR) by small molecules, qHTS assay (AID 1346984); also: nearly all actives have a fitted effect of over 40% in size
In short: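 DPX-2 cells (HepG2 co-transfected with PXR and CYP3A4 promoter-luciferase) treated with compounds 24 h at 37C; luciferin-IPA CYP3A4 substrate 3uM final added for 3 h, then One-Glo; luminescence read. qHTS format.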

[13] = molecular target: Nuclear receptor subfamily 1 group I member 2 (Homo sapiens) (UniProt O75469); assay: Human pregnane X receptor (PXR) activation by small molecules, qHTS assay (AID 1346985); also: nearly all actives have a fitted effect of over 40% in size
In short: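 DPX-2 cells (HepG2 co-transfected with a PXR response element and a CYP3A4-promoter luciferase construct) were seeded at 2,000 per well, rested 5 hr at 37C, then exposed to DMSO-dissolved compounds for 24 hr. Activation was read as luciferase luminescence.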

[14] = molecular target: Acetylcholinesterase (Homo sapiens) (UniProt P22303); assay: Acetylcholinesterase (AChE) small molecule antagonists: colormetric cell-based qHTS assay (AID 1347395; calls by dose curve; also: nearly all actives have a fitted effect of over 30% in size)
In short: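 Colorimetric readout: DTNB quantifies thiocholine from acetylthiocholine hydrolysed by endogenous AChE of SH-SY5Y cells (2,000/well, plated overnight). Compound pretreatment 30 min, substrate incubation 90 min, both 37 C.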

[15] = molecular target: Cytochrome P450 2D6 (Homo sapiens) (UniProt P10635); assay: Cytochrome P450 Family 2 Subfamily D Member 6 (CYP2D6) small molecule antagonists: luciferase reporter qHTS assay (AID 1671196); also: nearly all actives have a fitted effect of over 50% in size; also: potency is read from the fitted curve at half-maximal effect
In short: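 CYP2D6 enzyme–substrate mix was held with compound for 10 min at room temperature, then NADPH regeneration solution was added and the reaction ran 1 h at room temperature. Luciferin product was detected by luminescence after 20 min with detection reagent.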

[16] = molecular target: Cytochrome P450 2C19 (Homo sapiens) (UniProt P33261); assay: Cytochrome P450 Family 2 Subfamily C Member 19 (CYP2C19) small molecule antagonists: luciferase reporter qHTS assay (AID 1671197); also: nearly all actives have a fitted effect of over 65% in size; also: potency is read from the fitted curve at half-maximal effect
In short: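 Enzyme-substrate mix with proluciferin substrate (P450-Glo CYP2C19 system) preincubated with compounds 10 min at room temperature; NADPH regeneration solution added, 37C for 1 h; detection reagent stops reaction, luminescence read after 20 min. Ketoconazole positive control.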

[17] = Caspase-3/7 induction in CHO-K1 cells by small molecules, qHTS cell viability counter screen (AID 1346979); also: nearly all actives have a fitted effect of over 35% in size; also: potency is read from the fitted curve at half-maximal effect
In short: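 Cytotoxicity counter screen: CellTiter-Fluor added to compound-treated wild-type CHO-K1 cells at 16 h (37C, 5% CO2), fluorescence measured 1 h later; same wells as caspase-3/7 measurement.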

Measured: Potency

Chain of Cytochrome P450 3A4 (Homo sapiens) (P08684 whole entry, looked up): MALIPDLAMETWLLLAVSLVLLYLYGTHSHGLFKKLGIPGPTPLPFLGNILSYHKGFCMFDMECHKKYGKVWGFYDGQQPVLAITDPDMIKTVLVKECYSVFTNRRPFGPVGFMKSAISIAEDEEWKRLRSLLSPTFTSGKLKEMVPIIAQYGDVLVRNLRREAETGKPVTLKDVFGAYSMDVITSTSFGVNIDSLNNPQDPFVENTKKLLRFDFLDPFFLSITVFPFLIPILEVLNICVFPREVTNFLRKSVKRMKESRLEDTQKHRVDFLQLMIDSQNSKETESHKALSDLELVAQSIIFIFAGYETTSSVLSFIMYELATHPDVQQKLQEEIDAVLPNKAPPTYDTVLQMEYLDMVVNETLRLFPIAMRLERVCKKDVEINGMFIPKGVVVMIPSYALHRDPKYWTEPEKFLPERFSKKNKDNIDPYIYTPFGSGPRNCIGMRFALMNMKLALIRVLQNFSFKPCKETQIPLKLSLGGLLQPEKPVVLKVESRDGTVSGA
Chain of Cytochrome P450 2C19 (Homo sapiens) (P33261 whole entry, looked up): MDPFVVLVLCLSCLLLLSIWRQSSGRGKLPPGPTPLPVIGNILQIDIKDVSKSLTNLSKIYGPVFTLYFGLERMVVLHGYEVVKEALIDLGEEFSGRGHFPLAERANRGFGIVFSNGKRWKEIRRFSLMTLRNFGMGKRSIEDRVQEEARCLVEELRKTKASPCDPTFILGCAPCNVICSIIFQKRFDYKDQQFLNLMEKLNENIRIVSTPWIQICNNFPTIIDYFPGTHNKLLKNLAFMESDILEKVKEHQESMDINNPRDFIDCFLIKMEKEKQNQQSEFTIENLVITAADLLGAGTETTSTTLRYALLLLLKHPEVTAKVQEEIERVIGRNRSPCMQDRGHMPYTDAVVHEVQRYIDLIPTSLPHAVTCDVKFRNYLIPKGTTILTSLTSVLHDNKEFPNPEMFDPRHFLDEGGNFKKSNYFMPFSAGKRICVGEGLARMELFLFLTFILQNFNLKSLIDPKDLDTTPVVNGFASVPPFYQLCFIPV
Chain of Cytochrome P450 2C9 (Homo sapiens) (P11712 whole entry, looked up): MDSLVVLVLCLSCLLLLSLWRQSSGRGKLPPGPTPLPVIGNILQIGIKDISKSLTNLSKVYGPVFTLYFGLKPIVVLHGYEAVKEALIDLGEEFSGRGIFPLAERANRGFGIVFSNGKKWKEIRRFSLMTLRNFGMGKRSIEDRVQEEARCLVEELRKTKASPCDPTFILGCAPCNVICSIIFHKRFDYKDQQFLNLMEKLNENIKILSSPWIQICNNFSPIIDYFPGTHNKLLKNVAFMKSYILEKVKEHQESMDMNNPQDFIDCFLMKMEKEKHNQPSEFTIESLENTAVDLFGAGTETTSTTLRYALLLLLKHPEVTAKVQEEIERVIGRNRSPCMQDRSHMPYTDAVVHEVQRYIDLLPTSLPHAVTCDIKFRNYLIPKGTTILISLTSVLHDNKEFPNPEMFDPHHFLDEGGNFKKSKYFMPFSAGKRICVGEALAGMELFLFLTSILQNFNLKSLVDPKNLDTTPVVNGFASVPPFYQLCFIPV
Chain of Voltage-gated inwardly rectifying potassium channel KCNH2 (Homo sapiens) (Q12809 whole entry, looked up): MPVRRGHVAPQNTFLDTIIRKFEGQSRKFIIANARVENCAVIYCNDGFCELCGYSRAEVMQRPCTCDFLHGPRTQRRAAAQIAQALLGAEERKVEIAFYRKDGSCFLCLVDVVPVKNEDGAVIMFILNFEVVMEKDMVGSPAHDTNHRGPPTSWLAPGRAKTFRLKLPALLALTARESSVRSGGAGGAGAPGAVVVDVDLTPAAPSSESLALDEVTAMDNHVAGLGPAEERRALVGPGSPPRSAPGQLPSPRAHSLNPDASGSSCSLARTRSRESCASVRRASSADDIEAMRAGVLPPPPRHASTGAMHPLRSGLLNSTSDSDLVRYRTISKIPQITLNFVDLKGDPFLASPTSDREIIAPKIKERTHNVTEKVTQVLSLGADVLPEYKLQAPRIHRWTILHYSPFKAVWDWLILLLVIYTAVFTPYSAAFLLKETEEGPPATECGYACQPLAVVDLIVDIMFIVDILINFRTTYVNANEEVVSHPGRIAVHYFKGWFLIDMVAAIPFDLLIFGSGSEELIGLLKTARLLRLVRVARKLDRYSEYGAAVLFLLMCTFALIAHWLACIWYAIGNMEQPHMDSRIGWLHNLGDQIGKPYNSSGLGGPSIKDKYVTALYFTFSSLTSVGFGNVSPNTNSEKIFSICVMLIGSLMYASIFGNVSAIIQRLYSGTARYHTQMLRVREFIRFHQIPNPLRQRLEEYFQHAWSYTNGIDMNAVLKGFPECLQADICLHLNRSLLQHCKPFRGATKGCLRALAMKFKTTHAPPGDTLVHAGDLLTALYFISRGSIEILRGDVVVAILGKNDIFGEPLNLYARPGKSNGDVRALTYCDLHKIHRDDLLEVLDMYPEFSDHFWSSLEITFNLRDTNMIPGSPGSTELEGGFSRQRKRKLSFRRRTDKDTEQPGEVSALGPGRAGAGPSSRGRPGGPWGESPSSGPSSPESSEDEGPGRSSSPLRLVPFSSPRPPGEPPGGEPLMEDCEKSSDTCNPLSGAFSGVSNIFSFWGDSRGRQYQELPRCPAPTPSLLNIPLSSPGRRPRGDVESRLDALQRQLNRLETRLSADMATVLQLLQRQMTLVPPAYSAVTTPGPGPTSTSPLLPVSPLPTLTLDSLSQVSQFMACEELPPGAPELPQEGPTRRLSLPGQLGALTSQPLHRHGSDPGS
Chain of Acetylcholinesterase (Homo sapiens) (P22303 whole entry, looked up): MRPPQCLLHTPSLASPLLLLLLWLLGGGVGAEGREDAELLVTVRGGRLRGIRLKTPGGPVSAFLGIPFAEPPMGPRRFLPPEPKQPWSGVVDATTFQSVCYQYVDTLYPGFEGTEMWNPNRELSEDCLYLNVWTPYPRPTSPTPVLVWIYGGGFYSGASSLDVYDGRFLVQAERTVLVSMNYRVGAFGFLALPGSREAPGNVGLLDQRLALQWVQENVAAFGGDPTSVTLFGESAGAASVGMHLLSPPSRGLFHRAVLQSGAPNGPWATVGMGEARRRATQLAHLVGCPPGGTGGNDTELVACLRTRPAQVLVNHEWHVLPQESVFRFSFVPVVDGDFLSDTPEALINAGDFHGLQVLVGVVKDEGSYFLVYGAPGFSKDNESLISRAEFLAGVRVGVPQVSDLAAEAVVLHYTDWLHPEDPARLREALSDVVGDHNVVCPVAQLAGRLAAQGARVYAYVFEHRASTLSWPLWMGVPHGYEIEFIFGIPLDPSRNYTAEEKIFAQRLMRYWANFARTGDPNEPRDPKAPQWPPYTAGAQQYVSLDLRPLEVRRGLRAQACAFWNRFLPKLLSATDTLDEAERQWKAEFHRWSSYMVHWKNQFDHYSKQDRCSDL
Chain of Cytochrome P450 2D6 (Homo sapiens) (P10635 whole entry, looked up): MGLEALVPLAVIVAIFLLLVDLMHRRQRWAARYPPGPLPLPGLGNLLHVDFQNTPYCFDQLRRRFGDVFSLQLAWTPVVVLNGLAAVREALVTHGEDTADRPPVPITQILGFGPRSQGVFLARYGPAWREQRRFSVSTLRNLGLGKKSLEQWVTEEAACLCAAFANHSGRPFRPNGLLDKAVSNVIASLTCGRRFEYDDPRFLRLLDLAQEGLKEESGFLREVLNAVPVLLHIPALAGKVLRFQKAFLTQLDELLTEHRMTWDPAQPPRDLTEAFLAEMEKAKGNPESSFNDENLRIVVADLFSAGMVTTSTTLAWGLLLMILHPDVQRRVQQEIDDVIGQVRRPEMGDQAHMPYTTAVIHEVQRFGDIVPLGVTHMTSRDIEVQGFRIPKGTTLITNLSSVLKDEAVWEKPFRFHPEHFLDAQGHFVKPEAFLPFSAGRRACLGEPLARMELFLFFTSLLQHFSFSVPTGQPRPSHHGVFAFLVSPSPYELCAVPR
Chain of Cytochrome P450 1A2 (Homo sapiens) (P05177 whole entry, looked up): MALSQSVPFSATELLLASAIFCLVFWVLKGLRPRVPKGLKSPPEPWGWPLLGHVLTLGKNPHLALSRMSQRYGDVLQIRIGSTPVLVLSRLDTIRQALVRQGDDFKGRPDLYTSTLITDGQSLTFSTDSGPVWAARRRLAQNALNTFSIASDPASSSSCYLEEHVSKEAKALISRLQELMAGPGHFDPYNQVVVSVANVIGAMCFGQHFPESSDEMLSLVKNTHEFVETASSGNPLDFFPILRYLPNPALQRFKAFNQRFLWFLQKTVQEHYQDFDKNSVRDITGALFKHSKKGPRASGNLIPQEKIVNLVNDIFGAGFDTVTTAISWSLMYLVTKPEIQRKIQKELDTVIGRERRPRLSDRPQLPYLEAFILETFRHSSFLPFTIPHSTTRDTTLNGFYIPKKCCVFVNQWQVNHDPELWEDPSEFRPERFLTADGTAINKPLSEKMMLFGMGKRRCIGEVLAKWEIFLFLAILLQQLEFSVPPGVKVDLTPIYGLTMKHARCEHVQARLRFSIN
Chain of Nuclear receptor subfamily 1 group I member 2 (Homo sapiens) (O75469 whole entry, looked up): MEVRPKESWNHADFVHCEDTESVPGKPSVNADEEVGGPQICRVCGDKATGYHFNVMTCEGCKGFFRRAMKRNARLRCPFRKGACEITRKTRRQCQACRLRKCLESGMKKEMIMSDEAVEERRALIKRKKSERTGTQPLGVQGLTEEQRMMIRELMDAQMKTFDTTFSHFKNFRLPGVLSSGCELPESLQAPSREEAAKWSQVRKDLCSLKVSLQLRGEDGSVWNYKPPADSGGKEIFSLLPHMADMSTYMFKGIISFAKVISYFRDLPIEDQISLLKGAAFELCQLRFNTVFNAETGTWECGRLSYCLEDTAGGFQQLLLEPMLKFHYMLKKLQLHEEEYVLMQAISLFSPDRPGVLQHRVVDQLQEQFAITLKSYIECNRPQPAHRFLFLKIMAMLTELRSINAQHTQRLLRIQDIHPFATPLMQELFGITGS

O=C(CBr)c1ccc(O)cc1
inactive: [1] | [2] | [3] | [4] | [5] | [6] | [7] | [8] | [10] | [11]
active: [9] 31.7 µM

C[C@]12CC[C@@H]3c4ccc(OC(=O)N(CCCl)CCCl)cc4CC[C@H]3[C@@H]1CC[C@@H]2O
inactive: [1] | [2] | [3] | [4] | [12] | [13] | [14] | [6] | [7] | [15] | [16] | [8] | [9] | [10] | [11]

Oc1ccc(I)cc1
inactive: [1] | [17] | [4] | [14] | [5] | [6] | [7] | [10] | [11]
active: [9] 39.9 µM

CN(C)CCc1c[nH]c2ccc(O)cc12
inactive: [1] | [2] | [3] | [4] | [5] | [6] | [7] | [16] | [10] | [11]
active: [15] 17.4 µM | [8] 24.6 µM

C=CC(=O)OCC(COC(=O)C=C)(COC(=O)C=C)COC(=O)C=C
inactive: [14] | [5] | [6] | [7] | [9] | [10]
active: [1] 15.4 µM | [17] 3.86 µM | [15] 28.3 µM | [16] 17.8 µM | [8] 14.2 µM | [11] 1.26 µM

Fc1ccc(Oc2ccnc3cc(Cl)cc(Cl)c23)cc1
inactive: [1] | [2] | [3] | [14] | [5] | [6] | [7]
active: [4] 27.3 µM | [15] 35.6 µM | [16] 20 µM | [8] 31.7 µM | [9] 0.71 µM | [10] 24.5 µM | [11] 63.3 µM

O=C(O)COc1nc(Cl)c(Cl)cc1Cl
inactive: [1] | [2] | [4] | [14] | [5] | [6] | [7] | [10]
active: [15] 6.48 µM | [8] 51.5 µM

Oc1ccc(C(=C(Cl)Cl)c2ccc(O)cc2)cc1
active: [17] 61 µM | [4] 61 µM | [16] 12.6 µM | [8] 5.63 µM | [9] 39.8 µM | [11] 11.2 µM
inactive: [1] | [14] | [6] | [7] | [15]

O=[N+]([O-])c1cc([N+](=O)[O-])c2ccccc2c1
inactive: [1] | [2] | [5] | [7] | [10] | [11]
